Bioassay records: PubChem, NMMLSC
BoNT-A LC inh2: inhibitors of Botulinum neurotoxin A light chain protease; multiplex microsphere protease substrate cleavage, flow cytometry; 360,000 compounds, 0.17% hits; inhibition, % at 10 µM; AID 588499; further: plate controls were buffer without enzyme for full effect and enzyme alone for no effect
Autofluor counter: flagged as autofluorescent in microsphere protease counterscreen; compound autofluorescence counterscreen, microsphere flow cytometry; stronger effect = higher value; fluorescence intensity (no concentration beside the values); 360,000 compounds, 3.1% hits; AID 624483; in the data active means fluorescence intensity above about 16000; inconclusive means no clear call, values can overlap the other calls
BoNT F protease: BoNT F light chain protease inhibition; Multiplex microsphere protease cleavage assay, flow cytometry; inhibition, % at 10 µM; 360,000 compounds, 0.22% hits; in the data active means inhibition above about 35%, passing the limit was not always enough; inconclusive means no clear call, values can overlap the other calls; further: plate controls were buffer without enzyme for full effect and enzyme alone for no effect
Anthrax LF inh2: blocks Bacillus anthracis lethal factor protease; multiplex microsphere protease cleavage assay, LF; inhibition, % at 10 µM; 360,000 compounds, 0.12% hits; further: plate controls were buffer without enzyme for full effect and enzyme alone for no effect
Target sequence (P15917 whole entry, looked up): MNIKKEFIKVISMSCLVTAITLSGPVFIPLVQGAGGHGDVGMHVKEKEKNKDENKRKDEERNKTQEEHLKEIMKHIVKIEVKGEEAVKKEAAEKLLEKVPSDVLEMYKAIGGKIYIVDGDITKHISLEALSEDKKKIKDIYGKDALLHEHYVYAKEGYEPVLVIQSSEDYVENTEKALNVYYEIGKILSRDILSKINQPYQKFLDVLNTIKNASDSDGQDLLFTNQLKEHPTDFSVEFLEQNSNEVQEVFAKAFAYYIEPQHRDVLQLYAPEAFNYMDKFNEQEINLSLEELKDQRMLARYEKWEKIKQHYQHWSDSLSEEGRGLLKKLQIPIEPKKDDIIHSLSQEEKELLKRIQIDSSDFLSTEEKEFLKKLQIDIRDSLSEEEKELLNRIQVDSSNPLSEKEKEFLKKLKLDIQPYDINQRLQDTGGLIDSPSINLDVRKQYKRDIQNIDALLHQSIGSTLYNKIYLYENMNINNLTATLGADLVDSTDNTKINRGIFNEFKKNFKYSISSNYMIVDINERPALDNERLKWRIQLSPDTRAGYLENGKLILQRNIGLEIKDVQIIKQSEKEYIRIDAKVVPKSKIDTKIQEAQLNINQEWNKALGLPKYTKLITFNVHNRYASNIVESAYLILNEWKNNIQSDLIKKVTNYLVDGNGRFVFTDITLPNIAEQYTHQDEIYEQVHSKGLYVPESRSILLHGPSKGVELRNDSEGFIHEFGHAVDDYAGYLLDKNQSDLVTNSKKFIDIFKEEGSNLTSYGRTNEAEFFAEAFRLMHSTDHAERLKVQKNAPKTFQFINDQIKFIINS
An asterisk follows results filed as active. Rows were chosen to be rich in hits. Some 3.5% of all compounds tested hit in one or more screens of this group. Unless noted, no stated cut-off is given here; in the data, active means inhibition above about 30%; inconclusive means no clear call, values can overlap the other calls; inactive means below that.

How did Cc1cc2c(c(=O)n1CCN(C)C)C(c1ccncc1)C(C#N)=C(N)O2 (stereo not drawn) do in these assays?
BoNT-A LC inh2: 1; Autofluor counter: 3389; BoNT F protease: 3; Anthrax LF inh2: -5

How did CCOc1ccccc1N=Cc1c(O)n(C)c(=O)n(C)c1=O do in these assays?
BoNT-A LC inh2: -2; Autofluor counter: 4297; BoNT F protease: -22; Anthrax LF inh2: -18

What do the screens show for `Clc1ccc(OCc2nnc(SCc3nnc(-c4ccccc4)o3)o2)c(Cl)c1`?
BoNT-A LC inh2: -2; Autofluor counter: 17010*; BoNT F protease: -4; Anthrax LF inh2: 0

What do the screens show for `CNC(=O)CSc1nnc(-c2ccco2)n1-c1ccccc1OC`?
BoNT-A LC inh2: 0; Autofluor counter: 7903; BoNT F protease: 5; Anthrax LF inh2: -2

What do the screens show for `O=C(Nc1cccc(-c2cn3cccnc3n2)c1)c1ccc(Br)o1`?
BoNT-A LC inh2: inconclusive; Autofluor counter: 22911*; BoNT F protease: 1; Anthrax LF inh2: -4

What do the screens show for `COc1cc(OC)cc(C(=O)NC2CC3CCC(C2)N3C)c1` (stereo not drawn)?
BoNT-A LC inh2: inconclusive; Autofluor counter: 4039; BoNT F protease: inconclusive; Anthrax LF inh2: inconclusive

What do the screens show for `Cc1ccc([C@@H]2CC=C(C(=O)O)[C@H](c3cccc(F)c3)N2S(=O)(=O)c2ccccc2C)cc1`?
BoNT-A LC inh2: 0; Autofluor counter: 4016; BoNT F protease: 2; Anthrax LF inh2: 1

How did CN(C)CC#CCC(O)(c1ccccc1)C1CCCC1 (stereo not drawn) do in these assays?
BoNT-A LC inh2: -1; Autofluor counter: 23845*; BoNT F protease: -3; Anthrax LF inh2: 0

Results for CN(C)C(CNc1ncnc2sccc12)c1cccs1 (stereo not drawn) ?
BoNT-A LC inh2: 1; Autofluor counter: 3366; BoNT F protease: -2; Anthrax LF inh2: -1

Results for O=C(c1ccncc1)N1CCN(S(=O)(=O)c2cccc(F)c2)CC1 ?
BoNT-A LC inh2: 2; Autofluor counter: 5073; BoNT F protease: -4; Anthrax LF inh2: 1

Results for Cc1ccc(OC(C)C(=O)N2CCCc3ccccc32)cc1 (stereo not drawn) ?
BoNT-A LC inh2: inconclusive; Autofluor counter: 17127*; BoNT F protease: -8; Anthrax LF inh2: -7

How did O=C(N=Nc1c(O)[nH]c2ccc(Br)cc12)c1ccccc1-n1cccc1 do in these assays?
BoNT-A LC inh2: -3; Autofluor counter: 24096*; BoNT F protease: -8; Anthrax LF inh2: -7

How did O=C(CCCn1c(SCc2ccccc2F)nc2ccccc2c1=O)NCC1CCCO1 (stereo not drawn) do in these assays?
BoNT-A LC inh2: -1; Autofluor counter: 4461; BoNT F protease: -8; Anthrax LF inh2: -1

What do the screens show for `NS(=O)(=O)c1ccc(CCNC(=O)C2CCN(C(=O)Nc3ccccc3)CC2)cc1`?
BoNT-A LC inh2: 0; Autofluor counter: 2973; BoNT F protease: 5; Anthrax LF inh2: -2

Results for COc1ccc(S(=O)(=O)N2CCC(C(=O)NC3(C)CCS(=O)(=O)C3)CC2)cc1OC (stereo not drawn) ?
BoNT-A LC inh2: -4; Autofluor counter: 4920; BoNT F protease: -12; Anthrax LF inh2: 7

What do the screens show for `CC(=O)Nc1ccc(OC(=O)N2CCCCC2)cc1`?
BoNT-A LC inh2: 0; Autofluor counter: 22883*; BoNT F protease: -1; Anthrax LF inh2: 0

What do the screens show for `COc1ccc(-c2ccnc(SCC(=O)c3ccc(OC)c(OC)c3)n2)cc1`?
BoNT-A LC inh2: -1; Autofluor counter: 2048; BoNT F protease: -11; Anthrax LF inh2: 0

Results for CCOc1ccc(C(=O)N2CCN(c3cccc(C)c3C)CC2)cc1 ?
BoNT-A LC inh2: -2; Autofluor counter: 17197*; BoNT F protease: -6; Anthrax LF inh2: -1

Results for N#Cc1nc(COc2ccc(Br)cc2)oc1NCCN1CCOCC1 ?
BoNT-A LC inh2: -2; Autofluor counter: 23449*; BoNT F protease: -2; Anthrax LF inh2: 0

Results for CCCCCCC1CC(C)(/C(C)=N/NC(N)=O)OC1=O (stereo not drawn) ?
BoNT-A LC inh2: 5; Autofluor counter: 18949*; BoNT F protease: 6; Anthrax LF inh2: 2

Results for CC1CC(C)CN(C(=O)Cn2c(SCC(=O)N3CCc4ccccc4C3)nc3ccccc32)C1 (stereo not drawn) ?
BoNT-A LC inh2: -1; Autofluor counter: 4589; BoNT F protease: 26; Anthrax LF inh2: 1

What do the screens show for `Cc1cccc(OCCC(=O)NCC(c2ccco2)N2CCCCC2)c1` (stereo not drawn)?
BoNT-A LC inh2: inconclusive; Autofluor counter: 20481*; BoNT F protease: -1; Anthrax LF inh2: -1

Results for COC(=O)c1ccc(OCC(=O)Nc2nn(-c3ccccc3)nc2C(N)=O)cc1 ?
BoNT-A LC inh2: inconclusive; Autofluor counter: 22226*; BoNT F protease: -4; Anthrax LF inh2: 0

Results for Cc1sc2ncnc(SCC(=O)NC3CC3)c2c1C ?
BoNT-A LC inh2: -2; Autofluor counter: 24257*; BoNT F protease: -3; Anthrax LF inh2: 2

Results for CCOCCc1nnc(NC(=O)Cc2ccc(Br)cc2)s1 ?
BoNT-A LC inh2: -2; Autofluor counter: 23584*; BoNT F protease: -3; Anthrax LF inh2: -1

Results for Nc1nnc(Cc2c[nH]c3ccccc23)s1 ?
BoNT-A LC inh2: 1; Autofluor counter: 23973*; BoNT F protease: -3; Anthrax LF inh2: 2

Results for CC1CCCCC12NC(=O)N(CC(=O)NC(=O)NCc1ccco1)C2=O (stereo not drawn) ?
BoNT-A LC inh2: 1; Autofluor counter: 22867*; BoNT F protease: -2; Anthrax LF inh2: -2

How did C=CCn1c(O)c(C(CC)=Nc2ccc(N(CC)CC)cc2)c(=O)[nH]c1=O do in these assays?
BoNT-A LC inh2: 1; Autofluor counter: 21974*; BoNT F protease: 1; Anthrax LF inh2: -3

How did COc1ccc(-c2nc3nc(C)c(Cc4ccccc4)c(=O)n3[nH]2)cc1 do in these assays?
BoNT-A LC inh2: 0; Autofluor counter: 22311*; BoNT F protease: 0; Anthrax LF inh2: -1

Results for CC1(c2ccccc2)NC(=O)N(CC(=O)N2CCOCC2)C1=O (stereo not drawn) ?
BoNT-A LC inh2: 0; Autofluor counter: 11302; BoNT F protease: 2; Anthrax LF inh2: -1

What do the screens show for `COCCn1c(C)cc2c(c1=O)C(c1ccco1)C(C#N)=C(N)O2` (stereo not drawn)?
BoNT-A LC inh2: 2; Autofluor counter: 21595*; BoNT F protease: 2; Anthrax LF inh2: -7

What do the screens show for `Cn1c(CC(=O)Nc2ccccc2F)nnc1SCC(=O)Nc1nccs1`?
BoNT-A LC inh2: 1; Autofluor counter: 3155; BoNT F protease: 0; Anthrax LF inh2: -10

What do the screens show for `CCCCN(c1ccccc1)S(=O)(=O)c1cccc(C(=O)O)c1`?
BoNT-A LC inh2: 0; Autofluor counter: 4443; BoNT F protease: -4; Anthrax LF inh2: -4

Results for Cc1cc(C)c(C(N)=O)c(SCC(=O)c2cc(C)c(C)cc2C)n1 ?
BoNT-A LC inh2: 0; Autofluor counter: 2489; BoNT F protease: -1; Anthrax LF inh2: 0

How did O=C(CSc1nnc2ccccn12)c1ccc(Cl)cc1 do in these assays?
BoNT-A LC inh2: 0; Autofluor counter: 4107; BoNT F protease: 2; Anthrax LF inh2: -6

Results for Cc1cc2c(cc1C)NC(CC(=O)NCc1ccccc1)C(=O)N2 (stereo not drawn) ?
BoNT-A LC inh2: 2; Autofluor counter: 23973*; BoNT F protease: 2; Anthrax LF inh2: 2
